Screening results as filed in PubChem.
A selection: hits, their analogues and other compounds. The true share with any hit is near 4.6%.
D1 antag: Antagonist of Human D 1 Dopamine Receptor: qHTS | activity change, negative = inhibition, % at 10 µM | D(1A) dopamine receptor (Homo sapiens), P21728 | HEK293 TREx D1 cells, calcium flux, dopamine EC80; stronger effect = lower value | 3.2% of 360,000 active | AID 504652, 2011; in the data active = activity change below about -30%; also: % is scaled to controls: 0 for no effect and ±100 for the full control effect
Target sequence (P21728 whole entry, looked up): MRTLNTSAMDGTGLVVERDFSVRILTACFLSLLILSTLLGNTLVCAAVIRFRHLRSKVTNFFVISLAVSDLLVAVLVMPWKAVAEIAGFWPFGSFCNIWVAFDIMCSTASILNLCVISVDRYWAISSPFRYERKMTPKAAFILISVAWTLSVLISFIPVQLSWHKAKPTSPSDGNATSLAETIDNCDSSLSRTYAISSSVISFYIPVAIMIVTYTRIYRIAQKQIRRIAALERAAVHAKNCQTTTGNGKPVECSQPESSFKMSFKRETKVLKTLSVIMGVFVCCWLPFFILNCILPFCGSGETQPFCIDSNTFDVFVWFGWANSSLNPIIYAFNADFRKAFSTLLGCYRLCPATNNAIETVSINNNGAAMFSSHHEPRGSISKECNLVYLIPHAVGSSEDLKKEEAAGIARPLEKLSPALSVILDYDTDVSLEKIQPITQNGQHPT
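Allosteric or orthosteric antagonism assessed as attenuation of the calcium response to EC80 dopamine, added 180 s after compound, in induced HEK293 Trex D1 cells loaded with no-wash calcium dye.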
TRHR ag: qHTS for Small Molecule Agonists and Allosteric Enhancers of Human TRH Receptor: Primary Screen for Agonists | 0.18% of 360,000 active | TRHR cells, calcium flux fluo-8, FDSS agonist mode | activation, % at 2 µM | Thyrotropin-releasing hormone receptor (Homo sapiens), P34981; also: 0% is about no effect
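Agonist-mode FDSS calcium read (Ex 480/Em 530, 1 s cycles) in 1536-well TRHR cells with fluo-8 dye, after 10-cycle baseline and 23 nL compound addition; TRH at EC20 (10 nM final) added afterwards for the enhancer phase.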
D1 PAM: Potentiators of Human D1 Dopamine Receptor: qHTS; AID 504651, 2011; potentiation, % at 10 µM; HEK293 TREx D1 cells, calcium flux, dopamine EC20 potentiation; D(1A) dopamine receptor (Homo sapiens), P21728; 0.036% of 360,000 active; in the data active = potentiation above about 30%; also: 0% is about no effect
D1 agonist: Allosteric Agonists of the Human D1 Dopamine Receptor: qHTS; AID 504660, 2011; D(1A) dopamine receptor (Homo sapiens), P21728; 1% of 360,000 active; HEK293 T-REx D1 cells, calcium flux, agonist mode; activation, % at 2 µM; also: 0% is about no effect
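Tetracycline-induced HEK293 TREx D1 cells, force-coupled to calcium signalling, were dye-loaded with a no-wash calcium kit. Compound was pin-added after a 10 s baseline. Fluorescence was read kinetically at 1 cycle/s for 180 s, with calcium rises flagged as agonism.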
TRHR PAM: qHTS for Small Molecule Agonists and Allosteric Enhancers of Human TRH Receptor: Primary Screen for Enhancers. Thyrotropin-releasing hormone receptor (Homo sapiens), P34981. TRHR cells, fluo-8 calcium fluorescence, EC20 TRH enhancement. enhancement, % at 2 µM. 0.66% of 360,000 active; in the data active = enhancement above about 30%; also: 0% is about no effect
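Enhancer read-out: after compound pinning and an initial kinetic agonist-mode read, an EC20 of TRH (10 nM final) was injected and fluo-8 calcium signal (Ex 480/Em 530) followed at 1 s/cycle for 100 cycles in TRHR-expressing cells.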
Epigenetic reg: Quantitative High-Throughput Screen for Regulators of Epigenetic Control; AID 1865, 2009; 0.2% of 280,000 active; Potency, µM (top dose mostly 53.9 µM), inactives show top-dose GFP activation, hits mostly activators; murine LDR cells, GFP reporter derepression, 30 h; active = well fitted activation curve with a large enough effect; inconclusive = small, poorly fitted or top-dose-only effect; also: potency is read from the fitted curve at half-maximal effect; % of control where 0% means no effect; nearly all actives have a fitted effect of over 60% in size
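Murine LDR cells carrying a silenced, genomically integrated CMV-driven GFP reporter were exposed to compound for 30 hours at 37 C. After PBS washes, GFP-positive cells (20–120 um objects) were counted by laser-scanning microplate cytometry.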
* marks the source's active call; other numbers are inactive results; ! = not confirmed by another sample; [ ] = another dose, or the depositor's remark. Rule as the data show it, unless noted: active = activation above about 30%; inactive = the rest.

`FC(F)(F)C(F)(F)C(F)(F)c1nnc2ccc(N3CCOCC3)nn12` gave D1 antag -73*, TRHR ag 0, D1 PAM -5, D1 agonist 2, TRHR PAM 4 and Epigenetic reg 0%.
`CCc1ccc(NC(=O)CSc2ccc(-c3ccco3)nn2)cc1` gave D1 antag 0, TRHR ag 0, D1 PAM 3, D1 agonist -3, TRHR PAM -3 and Epigenetic reg 0%.
For CCN(CC)CCCOc1ccc(C)cc1Br the results were D1 antag -38*, TRHR ag 0, D1 PAM -9, D1 agonist 4, TRHR PAM -5 and Epigenetic reg -3%.
For COc1ccc(C(=O)NNC(=S)NC(=O)/C=C/c2cccs2)cc1 the results were D1 antag -35*, TRHR ag -1, D1 PAM 5, D1 agonist 3, TRHR PAM 0 and Epigenetic reg 1%.
COc1cc2c(C(=O)NCc3ccc4c(c3)OCO4)cn(C)c(=O)c2cc1OC was read as D1 antag -31*, TRHR ag 1, D1 PAM -4, D1 agonist 0, TRHR PAM 7 and Epigenetic reg -1%.
For CC1CCc2nc(NC(=O)C3CCCO3)sc2C1 (centres undefined) the results were D1 antag 7, TRHR ag 0, D1 PAM 6, D1 agonist 1, TRHR PAM -1 and Epigenetic reg 0%.
`CSc1nc2c(c(=O)[nH]c(=O)n2C)n1Cc1ccccc1` gave D1 antag 2, TRHR ag 0, D1 PAM 1, D1 agonist 5 and TRHR PAM 31*.
Screening CC(C)(C)c1ccc(C(=O)NCCOc2ccccc2)cc1 returned D1 antag -31*, TRHR ag -1, D1 PAM -3, D1 agonist 7 and TRHR PAM -4.
`O=C(NCCC1=CCCCC1)c1ccc2c(c1)N(Cc1ccccc1F)C(=O)c1ccccc1S2=O` (centres undefined) gave D1 antag -10, TRHR ag 1, D1 PAM -4, D1 agonist 7, TRHR PAM -4 and Epigenetic reg 1%.
For CSc1ccc(/C=C2/C(C)=C(CC(=O)O)c3cc(F)ccc32)cc1 the results were Epigenetic reg 2%.
`O=C(Nc1ccc(Cl)c(Cl)c1)c1cccc(S(=O)(=O)NCc2cccnc2)c1` gave D1 antag -31*, TRHR ag 0, D1 PAM -4, D1 agonist 9, TRHR PAM -5 and Epigenetic reg 0%.
`Cc1ccc(CN2CCC(CNc3ncnc4onc(-c5ccc(F)cc5)c34)CC2)cc1` gave D1 antag -23, TRHR ag 1, D1 PAM 0, D1 agonist 5, TRHR PAM 4 and Epigenetic reg 0%.
For CC(C)/C=C/C(=O)N1CCCC(N2CCN(c3ccccc3F)CC2)C1 (centres undefined) the results were D1 antag -46*, TRHR ag -1, D1 PAM -5, D1 agonist 1 and TRHR PAM -5.
COc1ccc(NC(=O)CC(C)S(=O)(=O)c2cc3c(cc2C)NC(=O)CO3)cc1OC (centres undefined) was read as D1 antag 2, TRHR ag 1, D1 PAM 1, D1 agonist -1, TRHR PAM 18 and Epigenetic reg 0%.
O=C(N/N=C1/CCSC1)c1cc(Br)ccc1O was read as D1 antag -40*, TRHR ag 1, D1 PAM -9, D1 agonist 14, TRHR PAM 2 and Epigenetic reg 1%.
`COc1ccc(CCNC(=O)c2ccc(OCC(=O)N3CCOCC3)c(OC)c2)cc1OC` gave D1 antag -42*, TRHR ag 0, D1 PAM 1, D1 agonist 3 and TRHR PAM 4.
For O=C(COc1cccc2ccccc12)N/N=C/c1ccccc1OCc1ccc(C(=O)O)cc1 the results were D1 antag -6, TRHR ag 0, D1 PAM 1, D1 agonist 36*, TRHR PAM -5 and Epigenetic reg 3%.
For COc1ccc(CNC(=O)c2ccc(NC(=O)C3=CSCCO3)cc2)cc1 the results were D1 antag 5, TRHR ag -1, D1 PAM -8, D1 agonist 1 and TRHR PAM 34*.
Screening O[C@@](CCN1CCCCC1)(c1ccccc1)[C@@H]1C[C@H]2C=C[C@@H]1C2 returned Epigenetic reg 0%[16.9 µM].
Screening O=C(/C=C/c1cccc([N+](=O)[O-])c1)NCCN1C(=O)S/C(=C\c2ccc(F)cc2)C1=O returned D1 antag -40*, TRHR ag 0, D1 PAM -4, D1 agonist 4, TRHR PAM -3 and Epigenetic reg -3%.
For CCOC(=O)c1ccc(NC(=O)Nc2ccc3c(c2)OCCO3)cc1 the results were D1 antag -4, TRHR ag 1, D1 PAM 2, D1 agonist 3, TRHR PAM 1 and Epigenetic reg 2%.
`CCOC(=O)C1CN(S(=O)(=O)c2ccc(C)cc2)c2ccccc2O1` (centres undefined) gave D1 antag -45*, TRHR ag 2, D1 PAM -6, D1 agonist 6 and TRHR PAM -1.
Screening CCc1ccc(OCCOCC(O)CN2CCN(Cc3ccc(Cl)cc3)CC2)cc1 (centres undefined) returned D1 antag -36*, TRHR ag 1, D1 PAM -4, D1 agonist 40*, TRHR PAM 4 and Epigenetic reg -2%.
`CC(=O)c1ccc(OCCCC(=O)Nc2ccc(C)c(S(=O)(=O)N3CCCCC3)c2)cc1` gave D1 antag -36*, TRHR ag 2, D1 PAM -5, D1 agonist 20 and TRHR PAM 4.
For N#C/C(=C(\O)c1cc(Cl)sc1Cl)c1nc2ccccc2[nH]1 the results were D1 antag -19, TRHR ag -1, D1 PAM -7, D1 agonist 35* and TRHR PAM 4.
